Values joined by “and” are separate entries in the source; they are usually repeats but may differ in a detail not shown here. Equal entries are not always repeated. About 520 (0.25%) of roughly 210,000 compounds were called active. What follows is part of a selection rich in actives, with near analogues and random picks from the rest. Values without a mark were called inactive. No stated cut-off is given here; in the data, active means inhibition above about 50%; inactive means the rest.
system: Plasmodium falciparum apicoplast DNA polymerase (apPOL); experiment: Pf-apPOL inhibitors, biochemical, fluorescence (AID 1794808); settings: Recombinant Pf-apPOL, molecular beacon fluorescence, 1.5 h; at 10 µM; stronger effect = higher value

Compound | inhibition
NC(=O)c1cc2cc(Br)ccc2oc1=Nc1ccc(F)cc1 | 5.9%
O=C(Nc1cccs1)N1CCN(C(=O)C2CCCO2)CC1 (stereo not given) | 0.6%
O=C(NCCc1ccccc1)C1CCN(S(=O)(=O)c2ccc(Br)s2)CC1 | -9%
CC12CC3(C)CC(C)(C1)CC(C(=O)Nc1ccc(F)c(Cl)c1)(C2)C3 | -2.2%
Cc1nc(-c2ccccc2F)sc1C(=O)N1CCCC1 | -7.4%
CCCCOc1ccc(S(=O)(=O)N2CCSC2c2ccccc2)cc1 (stereo not given) | -1.1%
O=C(Nc1ccc(-c2nc3ccccc3[nH]2)cc1)c1cccc(F)c1 | -15.5%
O=C(Nc1ccc(F)c(Cl)c1)c1noc2c1CCCCC2 | -2.8%
CCN(CC)S(=O)(=O)c1ccc(Cl)c(C(=O)O)c1 | -5%
O=C1CN(C(=O)c2c(F)cccc2F)C(c2ccccc2)c2cc(F)ccc2N1 (stereo not given) | -3.5%
Cc1ccc(-n2cc(C(=O)Nc3ccc4c(c3)OCCO4)c3ccccc3c2=O)cc1C | -2.6%
COc1cccc(-c2n[nH]c(C)c2NC(=O)C(C)C)c1 | -6.9%
Cc1ccc(Cl)cc1NC(=O)C(=O)NCc1ccccn1 | 0.8% and 0%
COC(=O)c1cc(Nc2cc(F)ccc2F)c2ccccc2n1 | -1.7%
O=C(NCC(O)c1ccsc1)c1cccc2ccccc12 (stereo not given) | -3.1%
COc1cc(NC(=O)c2cccc([N+](=O)[O-])c2)c(OC)cc1NC(=O)c1ccccc1 | -2.7%
COCC(=O)N1CCCCC1c1nncn1CC1CC1 (stereo not given) | 3.4%
COc1ccc(C2C=C(Nc3ccccc3)C(=O)N2c2ccccc2)c(OC)c1 (stereo not given) | 65.6% (active)
O=Cc1ccc(OCc2cccc(F)c2)c(Cl)c1 | 1.2%
O=C1CC(NCc2ccc3c(c2)OCO3)C(=O)N1c1ccc(OC(F)(F)F)cc1 (stereo not given) | 0.2%
O=C(Cc1ccc(F)cc1)N1CCC(Nc2cccn3ncnc23)CC1 | -7.3%
Cc1cc(C)nc(Nc2nc(CC(=O)Nc3nc(-c4ccco4)cs3)cs2)n1 | 69.6% (active)
COc1ccc(CC2(C)OC(c3ccc(C(C)(C)C)cc3)=NN2C(C)=O)cc1 (stereo not given) | 5.3%
O=C(Nc1ccc(Br)cn1)c1ccc([N+](=O)[O-])cc1Cl | 81.8% (active)
Cc1cccc(NC(=O)CC2SC(=Nc3ccccc3)NC2=O)c1 (stereo not given) | 2.1%
Cc1ccc(C(=O)N2CCC(CCOc3ccc(F)cc3)CC2)s1 | 4.5%
O=Cc1ccc(OCc2ccc(I)cc2)cc1 | -6.6%
Cc1cc(NC(=O)N2CC3CCCN3c3ccccc32)ccc1Br (stereo not given) | 0.1%
COc1ccc(NC(=O)CCC2CCN(c3cc(NC4CC4)ncn3)CC2)cc1 | 0.2%
CC1C(=O)N(c2cccc(F)c2)CCN1C(=O)c1ccc(Cl)cc1 (stereo not given) | -2.7%

Source: PubChem BioAssay AID1794808 (University of Kansas High Throughput Screening Laboratory, 2022)
